Screening results as filed in PubChem.
Sampled rows, rich in hits. Any-hit rate of the full collection: about 2.5%.
MEKK3 PB1 HTS = modulators of MEKK3-MEK5 PB1 binding, primary screen, biochemical, wildtype MEKK3, multiplex bead flow cytometry, Alexa488-MEK5 | binding response (% of control), % at 10 µM | Mitogen-activated protein kinase kinase kinase 3 (Homo sapiens), Q99759 | AID 1529, 2009 | 1.4% of 290,000 active | bead-based flow cytometry, Alexa488-MEK5 binding to MEKK3; actives lie on both sides; 0 = blocked by unlabeled MEK5, 100 = vehicle;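 active means binding response more than 3 SD above or below the average of its plate-row segment, actives on both sides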;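 further: Alexa488 bead fluorescence after subtracting the streptavidin-only scavenger bead signal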
Target sequence (Q99759 whole entry, looked up): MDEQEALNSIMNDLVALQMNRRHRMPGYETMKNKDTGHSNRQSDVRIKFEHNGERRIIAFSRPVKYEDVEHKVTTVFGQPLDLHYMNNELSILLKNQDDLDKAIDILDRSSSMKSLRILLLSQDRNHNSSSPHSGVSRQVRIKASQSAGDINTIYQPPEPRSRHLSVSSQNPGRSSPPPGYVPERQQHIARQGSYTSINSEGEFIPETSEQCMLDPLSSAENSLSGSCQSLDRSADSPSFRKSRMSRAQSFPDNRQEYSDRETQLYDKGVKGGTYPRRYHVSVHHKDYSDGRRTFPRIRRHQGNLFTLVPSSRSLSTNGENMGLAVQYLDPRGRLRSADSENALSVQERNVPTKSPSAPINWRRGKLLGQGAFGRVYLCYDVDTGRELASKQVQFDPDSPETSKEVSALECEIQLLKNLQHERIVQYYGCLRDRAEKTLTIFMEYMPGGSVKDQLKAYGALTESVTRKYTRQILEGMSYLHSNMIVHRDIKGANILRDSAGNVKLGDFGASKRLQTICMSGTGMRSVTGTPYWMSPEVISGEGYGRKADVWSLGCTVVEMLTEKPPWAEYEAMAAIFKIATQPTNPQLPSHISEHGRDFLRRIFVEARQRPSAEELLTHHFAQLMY
GRK2 inh = compounds blocking aptamer binding on GRK2 – biochemical, human GRK2, bead flow cytometry, HTS, primary screen; Beta-adrenergic receptor kinase 1 (Homo sapiens), P25098; FAM-aptamer displacement from GRK2; inhibition of aptamer binding, % at 10 µM; 0.59% of 330,000 active; AID 488847, 2010;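 active means inhibition of aptamer binding above 40%, roughly 3 SD of noise, on plates passing a quality check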;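 further: median bead fluorescence of bound FAM aptamer so fluorescent compounds give negative values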
MEKK2 mut-MEK5 = MEK5 binding signal on mutant MEKK2 PB1, primary screen, biochemical, multiplex bead flow cytometry, Alexa488-MEK5. AID 1530, 2009. 0.35% of 290,000 active. Alexa488-MEK5 binding to MEKK2 mutant. percent response, % at 10 µM; in the data active means percent response above about 24%, passing the limit was not always enough
MEKK2wt PB1 HTS = modulators of MEK5 binding to wildtype MEKK2, primary screen, biochemical, multiplex bead flow cytometry, Alexa488-MEK5 | binding response (% of control), % at 10 µM | Alexa488-MEK5 binding to MEKK2 WT; actives lie on both sides | 1.1% of 290,000 active; in the data active means binding response below about 67% or above about 130%
GRK2 CP1 = GRK2 aptamer-displacing inhibitors, retest, confirmation, biochemical, cherry pick 1, bead flow cytometry. shares compounds with GRK2 inh. bead-bound GRK2, FAM-aptamer displacement. aptamer displacement, % at 10 µM. 4% of 2,000 active. AID 504451, 2011;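 active means aptamer displacement above 40%, near three times the noise of non-fluorescent compounds, on plates passing quality checks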;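 further: negative values mostly reflect intrinsic compound fluorescence rather than true enhancement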
Aptamer quench 1 = quenches fluorescent RNA aptamer, GRK2 hit artifact; shares compounds with GRK2 inh; Fluorescent RNA aptamer beads, quenching, flow cytometry; active compounds read high; fluorescence change (kMESF span), kMESF (test concentration not listed); 110 tested, under 10 active;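 active means compounds whose bead fluorescence drops by more than 37 kMESF across the dose range, marking them as dye quenchers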
FAM quench CP1 = counter-screen for GRK2 aptamer inhibitors: fluorescent aptamer quenchers; fluorescence response (% of DMSO), % at 10 µM; shares compounds with GRK2 inh; Carboxyfluorescein RNA aptamer on beads, flow cytometry quenching; active compounds read low; 2,000 tested, under 10 active;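 active means compounds that quench the bead-bound fluorescent RNA probe, cutting fluorescence to under half of the solvent control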;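 further: counterscreen run without GRK2 so only probe quenching by compound is measured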
An asterisk follows results filed as active; . = no result given.

SMILES | MEKK3 PB1 HTS | GRK2 inh | MEKK2 mut-MEK5 | MEKK2wt PB1 HTS | GRK2 CP1 | FAM quench CP1 | others
Cc1c[n+](C)ccc1CC1C([N+](=O)[O-])=C[N-]c2ncnn21 (stereo not given) | 102 | . | 7 | 100 | . | .
O=C(Nc1cccnc1)c1c(O)c2cccc3c2n(c1=O)CC3 | 100 | 65* | 2 | 97 | -63 | 111
Cc1ccc(-c2noc(C3CCCN(C(=O)c4cccc(F)c4)C3)n2)cc1 (stereo not given) | 111 | 100* | 4 | 111 | 0 | 103
COc1ccc(C(=O)Nc2cnn(Cc3c(F)cccc3Cl)c2)cc1OC | 95 | 0 | -4 | 93 | . | .
CC1=CC(=C(C#N)C#N)C=C(C)N1Cc1ccccc1 | 100 | 0 | -4 | 101 | . | .
CSc1ccc(/C=N/N2CCN(C)CC2)cc1 | 93 | 0 | -4 | 99 | . | .
COc1ccc(CCN=C(C)c2cc(C)c(C)cc2O)cc1OC | 109 | 0 | 12 | 107 | . | .
CCN1/C(=C/c2cccc[n+]2C)Sc2ccc(OC)cc21 | 103 | 1 | 9 | 107 | . | .
Cc1ccc(S(=O)(=O)NCCCCCC(=O)NC(C)(C)CO)cc1 | . | 1 | . | . | . | .
Cn1nc(-c2ccc(Cl)cc2)c2cc(C(=O)NC3CC3)sc21 | 107 | 7 | 3 | 105 | . | .
Cc1ccc2nc(N(CCN(C)C)C(=O)/C=C/c3cccs3)sc2c1 | 97 | 0 | -1 | 98 | . | .
CC(C)c1cc(C(=O)NC2CCCc3c2cnn3-c2ccccc2F)no1 (stereo not given) | 96 | 69* | 1 | 100 | 4 | 97
Cc1cc(S(=O)(=O)N2CCCCC2CCNC(=O)C(=O)NCc2cccnc2)ccc1F (stereo not given) | . | 100* | . | . | 1 | 104
O=C(COc1ccc(Cl)cc1Cl)Nc1cccc(-c2ccc(N3CCOCC3)nn2)c1 | . | . | . | . | -2 | 93
Cc1oc(-c2cccc(Cl)c2)nc1CS(=O)(=O)CC(=O)NC1CCCC1 | 98 | 67* | -4 | 101 | -2 | 96
Cc1c(N2C(=O)C(=O)/C(=C(/O)c3ccccc3)C2c2ccc(F)cc2)c(=O)n(-c2ccccc2)n1C (stereo not given) | 102 | 0 | 17 | 112 | . | .
O=C(Nc1ccccc1)Nc1ccccc1-n1ccnc1 | 96 | 0 | 0 | 99 | . | .
CC1CCC(NC(=O)N(CCCl)N=O)CC1 (stereo not given) | 111 | 26 | 5 | 112 | -6 | 103
NS(=O)(=O)c1ccc(NC(=O)c2cccc(N3C(=O)c4ccccc4C3=O)c2)cc1 | 91 | 5 | -7 | 90 | . | .
COc1cc(OC)cc(C(=O)N[C@H](C(=O)NCc2ccccc2)C(C)C)c1 | 99 | 0 | 11 | 101 | . | .
CC1CC(C)CN(S(=O)(=O)c2cccc(C(=O)OCCN3CCCC3=O)c2)C1 (stereo not given) | 104 | 89* | -1 | 105 | 2 | 98
Fc1ccc(-[n+]2nc(Nc3ccccc3)sc2-c2cccc(Cl)c2Cl)cc1 | 105 | 4 | 23 | 128 | . | .
CC(C)(C)c1ccc(C2C3=C(CCCC3=O)NC3=C2C(=O)c2ccccc23)cc1 (stereo not given) | 98 | 51* | 1 | 98 | 1 | 99
COc1cc2nc(N(CCCN(C)C)C(=O)c3ccc(S(=O)(=O)N4CCc5ccccc5C4)cc3)sc2cc1OC | . | 0 | . | . | . | .
O=C(Oc1cc(=O)oc2ccccc12)c1ccccc1 | 79 | 100* | -16 | 79 | -1 | 92
SMILES | MEKK3 PB1 HTS | GRK2 inh | MEKK2 mut-MEK5 | MEKK2wt PB1 HTS | GRK2 CP1 | FAM quench CP1 | others
CN=C1SC(CC(=O)Nc2ccccc2F)C(=O)N1C (stereo not given) | 106 | 0 | 11 | 104 | . | .
CCCNC(=O)OCc1cccnc1Sc1ccc(C)cc1 | 118 | 0 | -1 | 115 | . | .
CCCOc1ccc(C2C(=O)N(C3CCCCC3)CC(=O)N2CCC)cc1OC (stereo not given) | 106 | 3 | 6 | 111 | . | .
CCCCOCCCNCC(=O)Nc1ccc(S(N)(=O)=O)cc1 | 81 | 0 | -10 | 93 | . | .
CN1CCc2c(sc(NC(=O)Cc3ccccc3)c2C(N)=O)C1 | 97 | 0 | -4 | 97 | . | .
Cc1cccc(NC(=O)C2CCN(C(=O)c3ccc(Cl)cc3)CC2)n1 | . | 0 | . | . | . | .
COc1cccc(C(=O)OCC(=O)c2c[nH]c3ccccc23)c1OC | . | 43* | . | . | -7 | 122
CC1(C)Cc2c(sc(NC(=O)COc3cccc4ccccc34)c2C#N)C(C)(C)N1 | 93 | 63* | -3 | 97 | -35 | 131
Cc1ccc(/C=C/C(=O)NC2CCS(=O)(=O)C2)cc1 (stereo not given) | 104 | 0 | 0 | 101 | . | .
CCCCc1nnc(NC(=O)CCS(=O)(=O)c2ccc(C)cc2)s1 | . | 1 | . | . | -1 | 107
O=C(CNC(=O)c1ccc(Cl)cc1Cl)OCC(=O)N1CCCC1 | . | 56* | . | . | 1 | 99
CN(Cc1nc2ccccc2c(=O)[nH]1)C(=O)c1ccc(S(=O)(=O)N2CCCC2)cc1 | . | 8 | . | . | . | .
COc1ccccc1NC(=S)N1C2CCC1CC(NC(=O)NC13CC4CC(CC(C4)C1)C3)C2 (stereo not given) | 94 | 46* | -5 | 93 | 1 | 92
CN(c1ccccc1)S(=O)(=O)c1ccc(C(=O)N2CCCC2)cc1 | . | 58* | . | . | 0 | 101
CCn1ncc([N+](=O)[O-])c1C(=O)Nc1ccc(C)c(C)c1 | 100 | 4 | -7 | 98 | . | .
Cc1ccc(C2CC(=O)N3CN(Cc4ccco4)CSC3=C2C#N)cc1 (stereo not given) | 106 | 0 | 5 | 103 | . | .
